ChEMBL document CHEMBL1157539, “Thousands of chemical starting points for antimalarial lead identification” (Nature, 2010)

What follows are compounds tested on Plasmodium falciparum (assay: GSK_TCMDC: Inhibition of Plasmodium falciparum 3D7 in whole red blood cells, using parasite LDH activity as an index of growth. Test compounds present at 2uM).
Assay type: functional

| SMILES | Inhibition [%] |
| --- | --- |
| O=C(Nc1ccc2c(c1)CCN2C1CCN(Cc2ccc(C(F)(F)F)cc2F)C1)c1ccco1 (stereo not given) | 91 |
| CCCc1cc(=O)[nH]c(-n2nc(C)cc2NC(=O)C(CC)c2ccccc2)n1 (stereo not given) | 94 |
| O=C(O)C(F)(F)F.c1ccc(CCNCc2ccc(-c3cccc(-c4nc5ccccc5[nH]4)c3)cc2)nc1 | 100 |
| CC(=O)N(C)C1CCN(Cc2cccc(-c3ccc(-c4nc5cc(F)ccc5[nH]4)cc3)c2)C1.O=C(O)C(F)(F)F (stereo not given) | 92 |
| CCCNC(=O)CN1CN(c2ccccc2)C2(CCN(C(=O)c3ccc(C(C)(C)C)cc3)CC2)C1=O | 99 |
| COC(=O)c1ccccc1N1CCN(CCCCNC(=O)c2ccc(NC(=O)c3cc(Cl)cc(Cl)c3)cc2)CC1 | 100 |
| COC(=O)Nc1cc(C(F)(F)F)ccc1N1CCCC(NS(=O)(=O)c2ccc(C(C)(C)C)cc2)C1 (stereo not given) | 97 |
| CCN(CC)CCNC(=O)c1ccc(NC(=O)c2cn(-c3ccccc3)nc2-c2cccs2)cc1 | 100 |
| O=C(Nc1nccs1)c1cn(-c2ccccc2)nc1-c1ccc(Cl)s1 | 96 |
| OC(c1ccccc1)C1CN(Cc2ccccc2)CCC1(O)c1ccccc1 (stereo not given) | 91 |
| COc1ccc(CNCc2ccccc2)cc1-c1ccc(OC)c(S(=O)(=O)NCCN2CCCC2)c1.O=C(O)C(F)(F)F | 100 |
| Br.Oc1cccc(CCNCCCCCCNCCc2ccc(Cl)cc2)c1 | 96 |
| COc1ccc2c(NN=Cc3cccnc3)ccnc2c1 | 97 |
| COc1cc(C)nc2ccc(NC(=O)Nc3ccccc3[N+](=O)[O-])cc12 | 100 |
| Cc1c(CCC#N)c(NCc2ccccc2)n2c(nc3ccccc32)c1C#N | 100 |
| Cc1noc(C)c1-c1ccc2c(Nc3ccccc3N3CCOCC3)c(C(=O)NCc3ccccc3)cnc2c1.Cl | 91 |
| CNCc1ccc(CN(C)c2nc(N)c3cc(OC)c(OC)cc3n2)cc1.O=C(O)C(F)(F)F | 96 |
| COc1cc(NC(=O)Nc2ccc([N+](=O)[O-])cc2OC)c(OC)cc1Cl | 87 |
| Cc1cc(NCCc2ccccc2)nc(NC(=N)Nc2cccc(F)c2)n1 | 91 |
| Cc1ccc(NC(=O)c2ccc(NCCCN3CC(C)CC(C)C3)c([N+](=O)[O-])c2)cc1F (stereo not given) | 100 |

| SMILES | Inhibition [%] |
| --- | --- |
| COC(=O)c1ccc(CC(C)NCC(O)c2ccc(C(O)CNC(C)Cc3ccc(C(=O)OC)cc3)cc2)cc1.O (stereo not given) | 88 |
| COc1ccc2c(N/N=C/c3ccccc3[N+](=O)[O-])cc(C)nc2c1 | 100 |
| Cc1cc(-c2cnc(N)c(-c3ccc(N4CCN(C)CC4)nc3)c2)cc(C)c1O | 91 |
| Cl.Oc1ccc(Cc2ccccc2)cc1CNC1CCCCC1 | 96 |
| Br.COc1cc(OCCCCCCON2C(=N)N=C(N)NC2(C)C)cc(OC)c1OC | 94 |
| CC(=O)Nc1ccc(CN2CCC(NC(=O)c3ccc(-c4cccc(OC(C)C)c4)s3)CC2)cc1.O=C(O)C(F)(F)F | 89 |
| COc1cc(OC)c(NC(=O)COc2ccc(C)cc2)cc1Cl | 86 |
| CCCCNC[C@@H](O)[C@H](Cc1ccccc1)NC(=O)c1cc(NCC)cc(N2CCCCS2(=O)=O)c1.Cl | 99 |
| NC1CCN(c2nc(NCCCc3ccc(O)cc3)nc(NCc3ccccc3-c3ccccc3)n2)CC1.O=C(O)C(F)(F)F | 100 |
| O=C(NCCCN1CCCC1=O)c1cnc(N2CCC(Oc3ccccc3)CC2)c(Cl)c1 | 97 |
| Nc1cc(-c2cccc(Cl)c2)nn1-c1ccnc2cc(Cl)ccc12 | 99 |
| Fc1ccc(CNc2ccc3ncc(-c4cccnc4)n3n2)cc1 | 87 |
| CCOC(=O)NC1=NC(C)(C)N(OCCCOc2ccc(C)cc2C)C(NC(=O)OCC)=N1 | 95 |
| COc1ccccc1C(=O)Nc1ccc(Nc2nc(C)cc(N(C)C)n2)cc1 | 100 |
| Cc1ccc(Cc2c[nH]c(NCCSCc3ccc(CN(C)C)s3)nc2=O)cn1 | 95 |
| Br.Oc1ccc(CCNCCCCCCNCCCc2ccc(Cl)cc2)cc1O | 87 |
| O=C(Nc1ccsc1C(=O)NC1CCCCC1)c1ccc(F)cc1 | 86 |
| COc1ccc2ccc(F)c(CC(=O)N3CCOC(CNCc4cccc(-c5ccc(F)cc5)n4)C3)c2n1 (stereo not given) | 92 |
| CC(=O)NCCNCc1cccc(C(=O)NCc2cccc(C(F)(F)F)c2)c1 | 95 |
| COc1c(C(=O)NC2CCN(Cc3ccccc3)C2)cnc2ccccc12.Cl (stereo not given) | 86 |
